The panel holds about 79,000 compounds, 15% with a hit somewhere; the sample as a whole holds those more often. Unmarked numbers belong to inactive results. Active and inactive are the calls of the source. Rule as the data show it: active = growth inhibition above about 70%; inactive = the rest.
Assays:
[1] = NCI Yeast Anticancer Drug Screen. Data for the rad50 strain (AID 155);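 also: 0% = growth of vehicle-only cultures of the same strain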; conditions: S. cerevisiae rad50 strain growth inhibition, active compounds read high
Outline: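 DNA repair mutant yeast, compound exposure, growth read-out; inhibition is taken relative to vehicle.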

[2] = NCI Yeast Anticancer Drug Screen. Data for the mec2-1 strain (AID 157); conditions: S. cerevisiae mec2-1 strain, active compounds read high
Outline: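 Cells of the genetically defined mec2-1 yeast strain are incubated with test compound. Inhibition of growth is calculated against vehicle-treated controls.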

[3] = NCI Yeast Anticancer Drug Screen. Data for the sgs1 mgt1 strain (AID 161);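 also: 0% = growth of cultures given vehicle only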; conditions: S. cerevisiae sgs1 mgt1 strain, active compounds read high
Outline: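 Genetically altered yeast, compound exposure, growth inhibition relative to vehicle.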

[4] = NCI Yeast Anticancer Drug Screen. Data for the cln2 rad14 strain (AID 165);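 also: 0% = growth equal to vehicle treated cultures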; conditions: S. cerevisiae cln2 rad14 strain, active compounds read high
Outline: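 The screen exposed genetically defined yeast (cln2 rad14) to test compounds and scored growth inhibition relative to vehicle-treated controls.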

[5] = NCI Yeast Anticancer Drug Screen. Data for the bub3 strain (AID 167); conditions: S. cerevisiae bub3 mutant strain, active compounds read high
Outline: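 In this screen, a yeast mutant lacking normal mitotic checkpoint function is challenged with compound. Relative growth versus vehicle gives the inhibition value.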

[6] = NCI Yeast Anticancer Drug Screen. Data for the mlh1 rad18 strain (AID 175); conditions: S. cerevisiae mlh1 rad18 strain growth inhibition, active compounds read high
Outline: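 Compound-treated yeast growth, normalised to vehicle controls. Strain bears defined DNA repair mutations.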

[7] = at 5.0 µM (retest, dose inferred, filed as 0.5)
[8] = at 50.0 µM (retest, dose inferred, filed as 5.0)

Row | Compound | growth inhibition [1, 7] | growth inhibition [1, 8] | growth inhibition ([1]; at 50.0 µM) | growth inhibition [2, 7] | growth inhibition [2, 8] | growth inhibition ([2]; at 50.0 µM) | growth inhibition [3, 7] | growth inhibition [3, 8] | growth inhibition ([3]; at 50.0 µM) | growth inhibition [4, 7] | growth inhibition [4, 8] | growth inhibition ([4]; at 50.0 µM) | growth inhibition [5, 7] | growth inhibition [5, 8] | growth inhibition ([5]; at 50.0 µM) | growth inhibition [6, 7] | growth inhibition [6, 8] | growth inhibition ([6]; at 50.0 µM)
1 | N#CC(I)CS(=O)(=O)c1ccccc1 (stereo not given) | 99% (active) | 99% (active) | 54.7% | 100% (active) | 99% (active) | 98.7% (active) | 99% (active) | 99% (active) | 99.3% (active) | 99% (active) | 99% (active) | 55% | 99% (active) | 99% (active) | 45.4% | 99% (active) | 98% (active) | 42.7%
2 | CCOc1ccc(C(C[N+](=O)[O-])Sc2ccccc2N)cc1 (stereo not given) | 36% | 47% | 73.5% (active) | 36% | 46% | 92.1% (active) | 42% | 57% | 92.7% (active) | 29% | 29% | 83.9% (active) | 32% | 72% (active) | 91.7% (active) | 45% | 59% | 87% (active)
3 | O=[N+]([O-])c1cc(-c2ccccc2)c(O)c([N+](=O)[O-])c1 | 31% | 78% (active) | 93.8% (active) | 22% | 60% | 88.8% (active) | 27% | 71% (active) | 85.8% (active) | 27% | 51% | 74.8% (active) | 17% | 55% | 89.4% (active) | 31% | 67% | 92.8% (active)
4 | O=C(Cc1ccccc1)C(F)(F)F | 10% | 70% (active) | -8.45% | 3% | 15% | 1.95% | 4% | 20% | 42.2% | 4% | 2% | -15.6% | 2% | 19% | -7.95% | 0% | 18% | 58.8%
5 | O=C(OC12CC3CC(CC(C3)C1)C2)c1ccc(NCc2cc(O)ccc2O)cc1 | 39% | 94% (active) | 84.7% (active) | 28% | 96% (active) | 88% (active) | 39% | 95% (active) | 90.8% (active) | 17% | 95% (active) | 87.8% (active) | 28% | 91% (active) | 89.8% (active) | 32% | 94% (active) | 88.5% (active)
6 | O=C(/C(Cl)=N/O)c1ccc(-c2ccccc2)cc1 | 8% | 97% (active) | 99.3% (active) | 5% | 98% (active) | 59.4% | 2% | 98% (active) | 95.5% (active) | 15% | 93% (active) | 99.2% (active) | 6% | 97% (active) | 99.7% (active) | 13% | 97% (active) | 99.3% (active)
7 | CN(C)c1ccc(/C=C/c2ccnc3ccccc23)cc1 | -6% | 95% (active) | 78.1% (active) | 0% | 97% (active) | 84.5% (active) | -1% | 97% (active) | 92.3% (active) | -10% | 35% | -15.1% | -1% | 97% (active) | 91.5% (active) | 19% | 93% (active) | 89.1% (active)
8 | Cc1nc(Sc2nc3ccc([N+](=O)[O-])cc3s2)sc1C | -8% | 86% (active) | 88.2% (active) | -12% | 90% (active) | 86.5% (active) | -2% | 92% (active) | 84.1% (active) | -9% | 85% (active) | 46% | -12% | 88% (active) | 57.3% | -13% | 90% (active) | 93.6% (active)
9 | CCCCN(CCCC)CCCCCCCCCCO | -2% | -2% | 45.4% | -1% | 1% | 36.2% | 1% | 1% | 52.6% | 2% | 0% | 4.2% | 3% | 7% | 70% (active) | -1% | -1% | 25.4%
10 | Clc1ccc(Cc2nc3ccccc3s2)cc1 | -5% | 99% (active) | 99.2% (active) | 33% | 99% (active) | 99.5% (active) | 47% | 99% (active) | 99.5% (active) | 16% | 99% (active) | 97.3% (active) | 38% | 99% (active) | 99% (active) | 29% | 99% (active) | 99.3% (active)
11 | CC[n+]1ccc(Nc2ccc(NC(=O)c3ccc(Nc4cc[n+](CC)c5ccc([N+](=O)[O-])cc45)cc3)cc2)cc1 | 84% (active) | 97% (active) | 99% (active) | 14% | 97% (active) | 99% (active) | 84% (active) | 98% (active) | 99.5% (active) | 72% (active) | 96% (active) | 97% (active) | 72% (active) | 97% (active) | 99.1% (active) | 82% (active) | 97% (active) | 97.8% (active)
12 | c1ccc(C2NCCNC2c2ccccc2)cc1 (stereo not given) | 1% | -5% | 2.15% | 0% | -10% | 15% | 0% | -9% | 22.3% | 3% | -6% | -1.8% | 4% | 5% | 55.3% | -3% | -7% | -19.2%
13 | Cc1ccc(N2C(=O)C=CC2=O)cc1 | 95% (active) | 99% (active) | 99.3% (active) | 99% (active) | 99% (active) | 99.5% (active) | 89% (active) | 99% (active) | 99.7% (active) | 92% (active) | 100% (active) | 99.5% (active) | 99% (active) | 99% (active) | 98.9% (active) | 82% (active) | 100% (active) | 99.2% (active)
14 | O=Cc1ccc(-c2ccc(-c3ccc(CO)s3)o2)s1 | 20% | 62% | 17.2% | 11% | 45% | 4.65% | 5% | 77% (active) | 44.5% | 3% | 33% | -8.55% | 21% | 53% | 16.5% | 20% | 84% (active) | 65.3%
15 | CCSc1nc2ccccc2o1 | 7% | 0% | 54.4% | 0% | -1% | 39.6% | 6% | 2% | 9.4% | 6% | -2% | 30.6% | 3% | -2% | 42.6% | 3% | -3% | -15.7%
16 | CC(O)C(O)C(O)C(O)C(O)C(=O)NNc1ccccc1 (stereo not given) | 9% | 75% (active) | 44% | -1% | 37% | 52.6% | 7% | 40% | 63.2% | 10% | 71% (active) | 13.5% | 29% | 91% (active) | 75.6% (active) | 26% | 85% (active) | 83.2% (active)
17 | c1ccc2sc(SSN3CC4CCC(CC4)C3)nc2c1 | 37% | 91% (active) | 56.6% | 19% | 93% (active) | 80.8% (active) | 75% (active) | 97% (active) | 86.4% (active) | 38% | 89% (active) | 21.6% | 55% | 96% (active) | 83.7% (active) | 19% | 89% (active) | 80.7% (active)
18 | CCCCCCCCCCCCCCCC[N+]1(C)CCCC1c1cccnc1 (stereo not given) | 93% (active) | 99% (active) | 14.3% | 90% (active) | 99% (active) | 55.5% | 99% (active) | 99% (active) | 40.8% | 70% (active) | 99% (active) | 1.5% | 96% (active) | 99% (active) | 99% (active) | 89% (active) | 99% (active) | 68.8%
19 | CCCCCCCCCCCC1=NCCCN1CCCC | 10% | 99% (active) | 88.3% (active) | 0% | 99% (active) | 99.2% (active) | 26% | 100% (active) | 84.3% (active) | 4% | 99% (active) | 72% (active) | 22% | 100% (active) | 98.7% (active) | 28% | 99% (active) | 95.3% (active)
20 | Cc1ccc2c(c1)sc(-c1ccc(N(C)C)cc1)[n+]2C | 42% | 92% (active) | 90.7% (active) | 45% | 96% (active) | 91.8% (active) | 45% | 98% (active) | 91.8% (active) | 74% (active) | 98% (active) | 89.1% (active) | 67% | 98% (active) | 90.8% (active) | 24% | 86% (active) | 90.5% (active)

Source: PubChem BioAssay (NCI)
